Results on seven compounds are retold here after PubChem BioAssay.

Test [1] can be described thus: yeast TOR pathway RPL19A-GFP modulators, primary screen, cell-based, S. cerevisiae, multiplex flow cytometry (AID 1862; in the data active = percent of DMSO control GFP below about 86%;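 note: lower values mimic rapamycin by blocking the RPL19A rise seen in DMSO cells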). The note with it: S. cerevisiae RPL19A-GFP strain, flow cytometry fluorescence, 3 h; at 10 µM; stronger effect = lower value.
Test [2] is described as follows: modulators of MEP2-GFP levels in yeast, primary screen, S. cerevisiae, multiplex flow cytometry (AID 1867;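 active = GFP response, as percent of the DMSO control, above the screen-wide mean plus 3 SD, about 139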;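 note: median GFP channel fluorescence of barcode-gated MEP2-GFP cells measured by flow cytometry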). Particulars: S. cerevisiae MEP2-GFP strain, 3 h, at 10 µM, stronger effect = higher value, 100% means same as DMSO wells. In general terms: In flow cytometry, cells or beads pass a laser one at a time.
The nature of test [3]: modulators of CIT2-GFP expression in yeast, primary screen, S. cerevisiae, GFP fusion, multiplex flow cytometry (AID 1870;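 active = percent response above a set limit, the screen-wide mean plus 3 SD, cut at about 130% in these data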;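 note: barcoded CIT2-GFP strain pooled with four other GFP strains with rapamycin as positive control; median GFP fluorescence per well over plate mean of DMSO wells so 100% = DMSO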). The note with it: 3 h, at 10 µM, stronger effect = higher value.
The nature of test [4]: modulators of LAP4-GFP expression in yeast, primary screen, S. cerevisiae, multiplex flow cytometry (AID 1873;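 active = GFP signal, as percent of the solvent control, above the screen mean plus 3 SD, about 149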). Particulars: 3 h, at 10 µM, stronger effect = higher value.
The nature of test [5]: modulators of AGP1-GFP expression in yeast TOR pathway, primary screen, cell-based, multiplex flow cytometry, S. cerevisiae (AID 1887;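 active = GFP signal above the screen-wide mean plus 3 SD, that is over about 124.5% of the solvent control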;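 note: AGP1-GFP fusion strain of S. cerevisiae within a five-strain barcoded multiplex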). The note with it: 3 h, at 10 µM, stronger effect = higher value.
Test [6] can be described thus: inhibitors of CD8+ T cell-vesicle binding, pilot screen, LFA-1/ICAM-1 modulator project, MLPCN validation set, flow cytometry (AID 2523;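 active = response below a set limit, under 55% cells CD8-positive and vesicle-bound, and CD8 cells' 90th-percentile brightness under 279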;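 for vesicle binding response: mean PE anti-B7-1 fluorescence of CD8+ cells relative to row control; 100% = QL9-loaded vesicles with DMSO vehicle in the same plate row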). Particulars: 2C mouse CD8+ T cells, at 7 µM, stronger effect = lower value; double positive events: measured here: CD8+/vesicle+ event percentage.
In test [7] the target is Integrin beta-1 (Homo sapiens) + Integrin alpha-4 (Homo sapiens) (UniProt P13612+P05556). The test can be described thus: inhibition of HUTS-21 binding to VLA-4, pilot screen, VLA-4 allosteric modulator project, U937 cells, HUTS-21 mAb, flow cytometry, validation set (AID 2674;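 active = inhibition above 50%, about 3 SD of the validation set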;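 note: antibody binding induced by the VLA-4 ligand LDV present at three times its Kd; 0% = LDV ligand with antibody and no compound and 100% = antibody without LDV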). The note with it: HUTS-21 LIBS mAb binding, at 6.7 µM, stronger effect = higher value, binding induced by LDV ligand.

A short description of test [8]: superoxide lowering in aged yeast cells, pilot screen, validation compound set (AID 2706;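 active = superoxide response below 65% of plate, a cut near 3 SD across the whole screen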;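 note: yeast exposed to compound for one week at 30 degrees C before staining; 100% = mean of all compound wells on the same plate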). The note with it: S. cerevisiae aging, superoxide DHE fluorescence; at 10 µM; stronger effect = lower value.
In test [9] the target is Beta-adrenergic receptor kinase 1 (Homo sapiens) (UniProt P25098). Description: GRK2 binders displacing RNA aptamer, biochemical, validation, human GRK2, bead flow cytometry (AID 488806;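 active = aptamer binding inhibition above 30%, about 3 SD of noise from non-fluorescent compounds; inactive = inhibition at or below 30%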). Particulars: bead-bound GRK2, FAM-aptamer displacement, at 10 µM, stronger effect = higher value.
Test [10] has as its target Beta-2 adrenergic receptor (Homo sapiens) (UniProt P07550). Description: beta2AR agonists driving receptor internalization, pilot screen, cell-based, FAP fluorogen, flow cytometry, validation set (AID 504459).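 Note: agonist-driven loss of surface beta2AR via internalization measured by FAP dye flow cytometry.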 The note with it: Am2.2-beta2AR cells, FAP surface receptor flow cytometry; at 10 µM; stronger effect = higher value.
Test [11] concerns the target AP-2 complex subunit beta (Homo sapiens) (UniProt P63010). Description: inhibitors of arrestin peptide binding to AP2, pilot screen, biochemical, validation set, GST-AP2 beads, flow cytometry (AID 504541;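 active = inhibition above 54%, about 3 SD of non-fluorescent compounds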;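 note: AP2 carries R879A mutation and is captured from E. coli lysate; bead-bound FITC arrestin peptide fluorescence measuring arrestin peptide binding to AP2; 0% = DMSO wells and 100% = excess unlabeled arrestin peptide control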). Particulars: FITC arrestin peptide, at 10 µM, stronger effect = higher value, AP2 beta2 appendage fragment, R879A mutant.
Test [12] in a line: yeast V-ATPase proton transport modulators, S. cerevisiae, pHLuorin, HTS validation (AID 504600; in the data active = response above about 15%;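 note: plate controls were DMSO for no effect and reference compound for full effect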). Particulars: S. cerevisiae pHLuorin cytosolic pH, at 10 µM, stronger effect = higher value.
Test [13] relates to anti-desmoglein-3 scFv antibody binding to human DSG3. Description: inhibitors of anti-DSG3 scFv binding to DSG3, pilot screen, biochemical, validation compound set, bead-based, flow cytometry (AID 588368;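 active = binding below the plate cutoff, the plate median minus 3 SD, with a reading above zero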;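 note: signal is the median channel fluorescence of bead-bound GFP antibody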). The note with it: Protein G beads, DSG3-Fc, scFv-GFP binding, at 10 µM, stronger effect = lower value.
Test [14] in a line: inhibitors of fungal efflux pumps CDR1, CDR2, MDR1, pilot screen, validation compound set, multiplex, phenotypic (AID 588506;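 active = efflux inhibition above 0.42, the validation set average plus 4 SD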;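 note: Nile Red retained in cells so higher fluorescence means more efflux inhibition; 0 = negative control wells and 1 = enniatin B 25 µM full block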). The note with it: S. cerevisiae pump-expressing triplex, Nile Red efflux flow cytometry; at 10 µM; stronger effect = higher value; the pumps come from Candida albicans.
Test [15] deals with ATP-binding cassette sub-family B member 6 (Homo sapiens) (UniProt Q9NP58). Description: ABCB6 transporter inhibitors, pilot screen, K562-ABCB6 cells, flow cytometry, validation set (AID 588550;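 active = inhibition above the screen-wide mean plus 3 SD, about 51%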;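 note: 0% = DMSO wells and 100% = benzethonium chloride 70 µM positive control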). Particulars: K562-ABCB6 porphyrin accumulation, 1 h, at 10 µM, stronger effect = higher value.
Test [16] can be described thus: promoters of myeloid differentiation in arrested cells, primary screen, cell-based, GFP/MAC1 double positive, flow cytometry, validation set (AID 588685;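 active = differentiation response of at least 50%, scaled between solvent and reference control, from cells with both markers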;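 note: compound exposure lasts four days before antibody staining and flow analysis; 0% = DMSO wells and 100% = 5 µM fulvestrant positive control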). The note with it: ER-HoxA9 marrow cells, stronger effect = higher value, normalized: vehicle 0, fulvestrant 100.

Records with an inconclusive call do not appear. Calls of active or inactive are those of the source.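 Rule for the calls, unless noted: active = percent response above 42, roughly 3 SD of non-fluorescent test compounds; inactive = the rest.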

Sequence of AP-2 complex subunit beta (Homo sapiens) (P63010 whole entry, looked up, the tested form may be a part, one chain of several): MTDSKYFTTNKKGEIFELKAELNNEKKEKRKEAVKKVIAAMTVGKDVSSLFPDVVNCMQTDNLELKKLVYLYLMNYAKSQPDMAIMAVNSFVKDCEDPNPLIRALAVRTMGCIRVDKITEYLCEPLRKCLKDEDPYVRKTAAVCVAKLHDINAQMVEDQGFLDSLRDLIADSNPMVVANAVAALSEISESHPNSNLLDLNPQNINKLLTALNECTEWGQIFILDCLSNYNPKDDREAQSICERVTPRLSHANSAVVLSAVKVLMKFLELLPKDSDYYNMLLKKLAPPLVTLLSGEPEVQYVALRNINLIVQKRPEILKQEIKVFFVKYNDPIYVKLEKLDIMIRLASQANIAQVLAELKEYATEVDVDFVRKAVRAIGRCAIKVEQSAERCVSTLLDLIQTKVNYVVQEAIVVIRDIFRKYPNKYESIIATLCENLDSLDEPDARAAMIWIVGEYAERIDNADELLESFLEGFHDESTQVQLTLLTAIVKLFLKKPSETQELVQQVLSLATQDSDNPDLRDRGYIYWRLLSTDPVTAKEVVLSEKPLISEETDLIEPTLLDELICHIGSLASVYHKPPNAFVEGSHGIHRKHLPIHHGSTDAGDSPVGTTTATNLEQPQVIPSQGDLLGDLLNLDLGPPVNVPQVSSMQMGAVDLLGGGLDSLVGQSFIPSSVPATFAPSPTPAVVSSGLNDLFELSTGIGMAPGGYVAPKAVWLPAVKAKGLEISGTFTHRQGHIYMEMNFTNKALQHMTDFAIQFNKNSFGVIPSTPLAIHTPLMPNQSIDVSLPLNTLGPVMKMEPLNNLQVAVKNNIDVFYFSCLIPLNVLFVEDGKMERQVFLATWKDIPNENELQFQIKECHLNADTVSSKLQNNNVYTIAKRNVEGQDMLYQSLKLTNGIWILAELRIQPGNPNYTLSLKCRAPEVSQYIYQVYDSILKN
Sequence of Beta-2 adrenergic receptor (Homo sapiens) (P07550 whole entry, looked up): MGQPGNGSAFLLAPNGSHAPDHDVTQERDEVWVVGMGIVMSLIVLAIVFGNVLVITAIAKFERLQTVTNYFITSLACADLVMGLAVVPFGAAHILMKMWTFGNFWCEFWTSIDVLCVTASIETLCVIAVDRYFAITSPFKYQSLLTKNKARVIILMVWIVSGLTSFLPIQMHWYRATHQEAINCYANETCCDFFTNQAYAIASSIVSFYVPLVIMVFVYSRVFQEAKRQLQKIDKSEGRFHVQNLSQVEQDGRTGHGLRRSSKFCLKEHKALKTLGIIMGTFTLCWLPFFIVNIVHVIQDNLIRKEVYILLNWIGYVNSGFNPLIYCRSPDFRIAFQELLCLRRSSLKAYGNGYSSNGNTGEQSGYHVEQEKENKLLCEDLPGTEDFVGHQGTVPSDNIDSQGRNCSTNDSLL
Sequence of ATP-binding cassette sub-family B member 6 (Homo sapiens) (Q9NP58 whole entry, looked up): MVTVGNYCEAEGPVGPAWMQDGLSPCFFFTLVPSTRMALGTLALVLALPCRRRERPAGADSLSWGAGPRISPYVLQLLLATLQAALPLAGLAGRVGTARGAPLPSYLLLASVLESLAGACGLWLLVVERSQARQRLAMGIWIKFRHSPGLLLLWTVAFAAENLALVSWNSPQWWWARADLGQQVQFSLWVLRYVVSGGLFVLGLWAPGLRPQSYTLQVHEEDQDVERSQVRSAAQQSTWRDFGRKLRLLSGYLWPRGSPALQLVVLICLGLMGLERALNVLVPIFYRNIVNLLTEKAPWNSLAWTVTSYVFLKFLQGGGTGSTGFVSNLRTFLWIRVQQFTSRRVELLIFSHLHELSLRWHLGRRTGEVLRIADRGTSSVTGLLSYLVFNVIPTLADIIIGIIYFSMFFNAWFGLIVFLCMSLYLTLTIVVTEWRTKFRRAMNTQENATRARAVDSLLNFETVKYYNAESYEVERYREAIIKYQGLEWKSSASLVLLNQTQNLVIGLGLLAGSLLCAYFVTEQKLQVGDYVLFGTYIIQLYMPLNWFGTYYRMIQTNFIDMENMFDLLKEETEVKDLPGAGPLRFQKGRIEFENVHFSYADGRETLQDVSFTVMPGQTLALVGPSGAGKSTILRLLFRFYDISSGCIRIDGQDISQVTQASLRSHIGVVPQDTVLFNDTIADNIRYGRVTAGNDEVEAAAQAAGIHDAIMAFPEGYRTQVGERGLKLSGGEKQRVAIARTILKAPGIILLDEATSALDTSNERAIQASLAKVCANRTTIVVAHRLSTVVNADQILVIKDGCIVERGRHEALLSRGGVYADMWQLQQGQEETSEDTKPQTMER
Sequence of Beta-adrenergic receptor kinase 1 (Homo sapiens) (P25098 whole entry, looked up): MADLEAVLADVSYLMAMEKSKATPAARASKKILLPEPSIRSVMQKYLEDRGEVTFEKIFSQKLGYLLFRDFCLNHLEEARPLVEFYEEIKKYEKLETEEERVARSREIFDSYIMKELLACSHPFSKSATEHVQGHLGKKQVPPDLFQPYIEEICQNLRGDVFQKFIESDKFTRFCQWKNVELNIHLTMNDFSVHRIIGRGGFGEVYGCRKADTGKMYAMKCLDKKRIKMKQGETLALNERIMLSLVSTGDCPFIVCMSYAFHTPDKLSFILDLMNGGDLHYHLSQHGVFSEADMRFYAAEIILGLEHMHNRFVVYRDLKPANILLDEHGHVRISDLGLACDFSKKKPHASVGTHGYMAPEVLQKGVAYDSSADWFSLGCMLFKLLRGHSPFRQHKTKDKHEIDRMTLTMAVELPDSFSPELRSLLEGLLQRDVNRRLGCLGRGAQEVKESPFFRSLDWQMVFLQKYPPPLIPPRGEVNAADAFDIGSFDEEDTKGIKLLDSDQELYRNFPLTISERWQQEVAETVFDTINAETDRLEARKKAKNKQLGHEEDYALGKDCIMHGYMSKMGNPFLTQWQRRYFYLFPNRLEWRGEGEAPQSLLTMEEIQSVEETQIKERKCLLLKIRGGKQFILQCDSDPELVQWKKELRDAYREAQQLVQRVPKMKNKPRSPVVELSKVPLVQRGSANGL
Sequence of Integrin beta-1 (Homo sapiens) + Integrin alpha-4 (Homo sapiens) (P05556 whole entry, looked up): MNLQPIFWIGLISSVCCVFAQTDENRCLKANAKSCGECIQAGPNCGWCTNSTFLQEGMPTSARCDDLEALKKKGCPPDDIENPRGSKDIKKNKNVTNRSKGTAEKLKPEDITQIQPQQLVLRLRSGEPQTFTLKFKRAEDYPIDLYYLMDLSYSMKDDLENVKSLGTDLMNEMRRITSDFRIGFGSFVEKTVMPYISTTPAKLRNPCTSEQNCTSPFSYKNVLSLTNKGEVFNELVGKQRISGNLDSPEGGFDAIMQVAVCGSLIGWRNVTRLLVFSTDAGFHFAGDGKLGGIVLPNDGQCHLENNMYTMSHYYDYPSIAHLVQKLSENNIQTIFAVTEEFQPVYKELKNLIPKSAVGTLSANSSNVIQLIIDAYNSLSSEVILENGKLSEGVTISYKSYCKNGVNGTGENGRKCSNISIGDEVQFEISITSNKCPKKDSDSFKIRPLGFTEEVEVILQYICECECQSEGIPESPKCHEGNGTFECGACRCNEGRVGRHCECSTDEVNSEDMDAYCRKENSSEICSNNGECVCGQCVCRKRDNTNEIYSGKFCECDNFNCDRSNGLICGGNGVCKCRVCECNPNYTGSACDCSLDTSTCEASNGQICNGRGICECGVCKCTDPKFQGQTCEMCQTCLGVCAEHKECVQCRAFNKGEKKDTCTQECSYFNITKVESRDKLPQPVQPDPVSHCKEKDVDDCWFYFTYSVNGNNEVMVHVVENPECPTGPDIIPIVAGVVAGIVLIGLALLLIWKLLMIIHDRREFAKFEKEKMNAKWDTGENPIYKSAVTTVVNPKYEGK
Sequence of Integrin beta-1 (Homo sapiens) + Integrin alpha-4 (Homo sapiens) (P13612 whole entry, looked up): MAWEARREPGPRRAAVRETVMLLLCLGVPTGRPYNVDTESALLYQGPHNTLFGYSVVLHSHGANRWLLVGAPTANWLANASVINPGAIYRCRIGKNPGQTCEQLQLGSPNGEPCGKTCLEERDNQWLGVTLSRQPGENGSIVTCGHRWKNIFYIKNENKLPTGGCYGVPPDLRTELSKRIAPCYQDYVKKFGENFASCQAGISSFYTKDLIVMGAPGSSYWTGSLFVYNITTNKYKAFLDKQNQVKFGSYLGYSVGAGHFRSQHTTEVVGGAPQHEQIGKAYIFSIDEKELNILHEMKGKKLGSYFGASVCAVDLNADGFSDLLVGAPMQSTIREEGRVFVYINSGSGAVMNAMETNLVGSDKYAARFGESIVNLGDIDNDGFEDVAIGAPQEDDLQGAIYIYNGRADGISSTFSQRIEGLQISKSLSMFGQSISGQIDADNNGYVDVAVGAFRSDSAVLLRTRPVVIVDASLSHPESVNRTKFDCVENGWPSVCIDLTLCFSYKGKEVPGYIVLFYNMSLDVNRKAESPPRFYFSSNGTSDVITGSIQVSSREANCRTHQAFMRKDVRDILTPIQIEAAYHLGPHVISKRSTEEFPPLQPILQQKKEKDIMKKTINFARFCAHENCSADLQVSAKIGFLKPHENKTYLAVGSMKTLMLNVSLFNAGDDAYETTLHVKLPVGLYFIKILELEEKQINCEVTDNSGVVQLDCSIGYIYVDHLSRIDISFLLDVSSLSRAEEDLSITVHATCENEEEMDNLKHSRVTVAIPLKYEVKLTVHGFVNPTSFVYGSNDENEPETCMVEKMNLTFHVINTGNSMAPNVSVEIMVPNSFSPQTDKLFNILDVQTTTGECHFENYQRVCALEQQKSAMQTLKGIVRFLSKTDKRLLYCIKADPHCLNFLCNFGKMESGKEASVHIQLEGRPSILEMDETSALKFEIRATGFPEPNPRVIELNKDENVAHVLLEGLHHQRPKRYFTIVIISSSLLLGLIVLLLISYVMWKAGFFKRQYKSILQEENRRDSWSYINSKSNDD

As for `CC(CN1c2ccccc2Sc2ccccc21)N(C)C` (centres undefined), the percent of DMSO control GFP in test [1] was 92.4% (inactive). Besides, the GFP response vs DMSO was 117% (inactive) in test [2] and 78.1% (inactive) in test [4]. Moreover, the percent response of DMSO control in test [3] was 111% (inactive). Besides, the GFP response, % of DMSO in test [5] is 94.9% (inactive). The compound also returned a double positive events in test [6] of 74.2%. The vesicle binding response in test [6] was 363% (inactive). For the same compound, the values for the inhibition in [7], in test [11] and in test [15] were -2.27% (inactive), 1.26% (inactive) and 10% (inactive), respectively. In test [8], the superoxide response (% of plate) is 84.2% (inactive). The aptamer binding inhibition in test [9] is -3% (inactive). The results for the response in test [10] and in [12] were -2.04% (inactive) and -2.78% (inactive), respectively. Further, the binding (% of control) in [13] is 97.2% (inactive). Further, the efflux inhibition (fraction of control) in test [14] was -0.53 (inactive). For the same compound, the differentiation response in test [16] is -1.64% (inactive).
On to `COc1ccc(C(=O)CCN2CCc3cc(OC)c(OC)cc3C2)cc1`, for which, in [1], the percent of DMSO control GFP is 104% (inactive). Also, the GFP response vs DMSO is 116% (inactive) in [2] and 70.3% (inactive) in test [4]. Besides, in test [3], the percent response of DMSO control was 107% (inactive). For the same compound, the GFP response, % of DMSO in test [5] is 99.7% (inactive). The double positive events in test [6] is 59%. Besides, the vesicle binding response in test [6] was 115% (inactive). The inhibition (commonly the change of the read-out against control, counted positive when it falls) was 1.12% (inactive) in [7], -1.91% (inactive) in [11] and 13% (inactive) in test [15]. Besides, in test [8], the superoxide response (% of plate) was 111% (inactive). Moreover, in test [9], the aptamer binding inhibition was 2% (inactive). For the same compound, the results for the response in test [10] and in test [12] were 2.49% (inactive) and -2.28% (inactive), respectively. Moreover, the binding (% of control) in [13] is 96.7% (inactive). The efflux inhibition (fraction of control) in [14] was 0.42 (inactive). For the same compound, the differentiation response in test [16] is 4.97% (inactive).
Consider `O=C(/C=C/c1ccccc1)NC(=O)c1ccccc1O`, for which the percent of DMSO control GFP in [1] was 106% (inactive). The GFP response vs DMSO in test [2] is 104% (inactive); in test [4], 121% (inactive). For the same compound, the percent response of DMSO control in [3] is 104% (inactive). The GFP response, % of DMSO in [5] is 94.2% (inactive). Also, in [6], the double positive events was found to be 59.9%. Also, in [6], the vesicle binding response is 128% (inactive). Moreover, the inhibition was 4.27% (inactive) in test [7], 15.2% (inactive) in test [11] and 0% (inactive) in test [15]. For the same compound, in [8], the superoxide response (% of plate) was 111% (inactive). The aptamer binding inhibition in [9] is -4% (inactive). The response in test [10] is 5.9% (inactive); in test [12], -7.97% (inactive). Also, in test [13], the binding (% of control) was 102% (inactive). The efflux inhibition (fraction of control) in [14] was 0.07 (inactive). Besides, the differentiation response in [16] was -10.4% (inactive).
As to `COc1ccc(C2C3=C(OC(C)=O)c4ccccc4C3=Nc3c2c(=O)n(C)c(=O)n3C)cc1` (centres undefined), the percent of DMSO control GFP in [1] was 105% (inactive). For the same compound, the GFP response vs DMSO in [2] is 94.6% (inactive); in [4] it was 105% (inactive). The percent response of DMSO control in test [3] is 106% (inactive). In [5], the GFP response, % of DMSO was 103% (inactive). In test [6], this compound gave a double positive events of 58.8%. For the same compound, in test [6], the vesicle binding response was 127% (inactive). The results for the inhibition in test [7], in [11] and in test [15] were 1.59% (inactive), 0.59% (inactive) and 4% (inactive), respectively. Further, the superoxide response (% of plate) in [8] is 98.4% (inactive). Further, the aptamer binding inhibition in test [9] is -1% (inactive). The response in test [10] was -14.8% (inactive); in test [12] it was -2.42% (inactive). Further, in test [13], the binding (% of control) is 102% (inactive). The efflux inhibition (fraction of control) in test [14] is -0.02 (inactive). In [16], the differentiation response was -11.9% (inactive).
As to `CCOC(=O)C(=Cc1ccccc1OC)C(=O)OCC`, in test [1], the percent of DMSO control GFP is 95% (inactive). The GFP response vs DMSO was 108% (inactive) in [2] and 132% (inactive) in test [4]. Further, the percent response of DMSO control in test [3] was 91% (inactive). In addition, the GFP response, % of DMSO in [5] is 92.9% (inactive). Further, in test [6], the double positive events was 55.3%. The vesicle binding response in test [6] was 189% (inactive). The inhibition in test [7] is -18.2% (inactive); in test [11], 0.13% (inactive); in test [15] it was 4% (inactive). Further, the superoxide response (% of plate) in [8] is 102% (inactive). In addition, the aptamer binding inhibition in [9] is -2% (inactive). Moreover, the response was -11.8% (inactive) in test [10] and 0.91% (inactive) in test [12]. Also, the binding (% of control) in test [13] is 98.9% (inactive). For the same compound, in test [14], the efflux inhibition (fraction of control) was -0.03 (inactive). The differentiation response in test [16] was -12% (inactive).
As to `Cn1nc(-c2ccc(Cl)cc2)nc2c(=O)n(C)c(=O)nc1-2`, in test [1], the percent of DMSO control GFP is 74.2% (active). Also, the GFP response vs DMSO in [2] is 138% (inactive); in test [4] it was 137% (inactive). In addition, in test [3], the percent response of DMSO control is 74.4% (inactive). Moreover, the GFP response, % of DMSO in test [5] was 76.7% (inactive). This compound also gave a double positive events in test [6] of 62.1%. Besides, the vesicle binding response in test [6] was 215% (inactive). In addition, the values for the inhibition in test [7], in [11] and in test [15] were -12.2% (inactive), -4.09% (inactive) and -16% (inactive), respectively. Further, in test [8], the superoxide response (% of plate) is 79.2% (inactive). Besides, in test [9], the aptamer binding inhibition is 45% (active). Moreover, the response is 17.6% (inactive) in test [10] and 59.4% (active) in test [12]. For the same compound, the binding (% of control) in test [13] was 108% (inactive). The efflux inhibition (fraction of control) in test [14] was 0.12 (inactive). In addition, the differentiation response in test [16] is -4.99% (inactive).
For the compound `COc1c2ccoc2nc2c(OC)cccc12`, the percent of DMSO control GFP in [1] is 105% (inactive). Further, the GFP response vs DMSO in test [2] is 101% (inactive); in [4], 102% (inactive). In addition, the percent response of DMSO control in test [3] is 95.8% (inactive). For the same compound, the GFP response, % of DMSO in test [5] was 105% (inactive). Besides, in test [6], the double positive events came out at 64.2%. Also, in test [6], the vesicle binding response was 5040% (inactive). Besides, the inhibition in [7] is 21.4% (inactive); in test [11] it was -5.75% (inactive); in [15], 6% (inactive). In addition, the superoxide response (% of plate) in test [8] is 82.1% (inactive). The aptamer binding inhibition in test [9] is 5% (inactive). Besides, the response is -6.43% (inactive) in [10] and 0.27% (inactive) in test [12]. For the same compound, in test [13], the binding (% of control) was 97.2% (inactive). Also, the efflux inhibition (fraction of control) in [14] was -0.13 (inactive). For the same compound, the differentiation response in test [16] was -15.2% (inactive).
